# Rows were chosen to be rich in hits. Some 2.7% of all compounds tested hit in one or more screens of this group.
# ATXN2 expr inh – Primary qHTS for Inhibitors of ATXN expression; HEK-293 ATXN2-luciferase reporter, luminescence, 24 h; Potency, µM (doses to about 57 µM), inactives show at the highest dose activity change, negative = inhibition, most hits filed as inhibitors; 360,000 compounds, 0.72% hits; AID 1745845, 2022; note: % is set by controls: 0 for no effect and ±100 for the full control effect; nearly all actives have a fitted effect of over 55% in size
#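 ATXN2-luciferase reporter cells (luciferase flanked by upstream and downstream ATXN2 gene portions) were treated 24 h at 37 °C with compounds at up to 57 uM. SteadyGlo luminescence gave expression; GF-AFC fluorescence gave viability.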
# HepG2 viability – qHTS for Inhibitors of TGF-b: Cytotox Counterscreen | HepG2 CAGA-GFP viability, ATP luminescence, 18 h | Potency, µM (highest dose often 46.1 µM), without a hit: at the highest dose activity change, negative = cytotoxicity, actives largely listed as cytotoxic | 410,000 compounds, 0.76% hits | AID 588856, 2011
#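 CellTiter-Glo luminescence gave cytotoxicity after 18 hours at 37 degrees C. The cells were HepG2 CAGA-GFP in 1% FBS DMEM, stimulated with 500 pg/mL TGF-beta after compound addition. %Activity was normalised to no-cell wells (complete cell-killing) and DMSO (no toxicity), and curves were fitted and classified.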
# ALOX12 inh – Primary qHTS assay for inhibitors of human arachidonate 12S-lipoxygenase (ALOX12): Round 2 | Polyunsaturated fatty acid lipoxygenase ALOX12 (Homo sapiens), P18054 | purified 12hLO, xylenol orange hydroperoxide absorbance | Potency, µM (highest dose often 108 µM), without a hit: at the highest dose activity change, negative = inhibition, usual class: inhibitors | 580,000 compounds, 1.1% hits | AID 1671190, 2021; note: % is set by controls: 0 for no effect and ±100 for the full control effect
# Target sequence (P18054 whole entry, looked up): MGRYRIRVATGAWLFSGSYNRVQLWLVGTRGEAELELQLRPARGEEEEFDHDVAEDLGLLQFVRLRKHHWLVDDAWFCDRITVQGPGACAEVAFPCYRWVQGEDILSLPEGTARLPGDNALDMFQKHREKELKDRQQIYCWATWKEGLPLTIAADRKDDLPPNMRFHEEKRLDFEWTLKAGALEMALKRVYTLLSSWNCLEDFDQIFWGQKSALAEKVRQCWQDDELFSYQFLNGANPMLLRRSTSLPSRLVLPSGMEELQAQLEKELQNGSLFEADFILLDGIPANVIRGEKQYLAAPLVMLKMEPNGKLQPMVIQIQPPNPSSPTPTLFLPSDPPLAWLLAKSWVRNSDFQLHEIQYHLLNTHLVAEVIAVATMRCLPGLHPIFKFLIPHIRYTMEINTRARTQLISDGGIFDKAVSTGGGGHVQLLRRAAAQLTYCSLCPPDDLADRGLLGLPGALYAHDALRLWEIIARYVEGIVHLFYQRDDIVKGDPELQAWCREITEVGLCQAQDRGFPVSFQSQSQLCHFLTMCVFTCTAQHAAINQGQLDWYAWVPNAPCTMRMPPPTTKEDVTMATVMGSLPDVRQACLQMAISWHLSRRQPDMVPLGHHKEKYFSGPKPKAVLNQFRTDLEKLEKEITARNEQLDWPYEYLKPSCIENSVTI
#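 Hydroperoxide product was detected by ferrous iron/xylenol orange as the 573 to 405 nm absorbance ratio. Arachidonic acid at 40 uM (final) was turned over for 30 min at room temperature by 150 nM human 12hLO, pH 7.0 Hepes buffer, after 15 min compound preincubation.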
# ATXN viability – Viability Counterscreen for Primary qHTS for Inhibitors of ATXN expression | S2 cells (HEK-293 line with an ATXN2-luciferase reporter) viability, CellTiter-Fluor protease fluorescence, 24 h | 400,000 compounds, 0.49% hits | Potency, µM (highest dose often 56.7 µM), usual class: cytotoxic | AID 651635, 2014; note: nearly all actives have a fitted effect of over 40% in size
# TGFb SMAD3 inh – qHTS for Inhibitors of TGF-b. 410,000 compounds, 1.2% hits. AID 588855, 2011. HepG2 CAGA-GFP TGF-b/SMAD3 reporter, GFP fluorescence, 18 h; TGF-beta stimulated, 500 pg/mL final. Potency, µM (highest dose often 46.1 µM), for the others: top-dose activity, negative = inhibition, hits mostly inhibitors; note: % is set by controls: 0 for no effect and ±100 for the full control effect; nearly all actives have a fitted effect of over 65% in size
#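 Inhibition of TGF-beta-driven CAGA-GFP reporter expression in HEPG2 cells is measured by cellular GFP fluorescence after 18 h stimulation with 500 pg/mL recombinant TGF-beta in 1% FBS medium at 37 degrees C.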
# Starred values were filed as active, the others as inactive; i = inactive; ? = inconclusive; · = no result shown; ! = not confirmed by another sample; [ ] = dose if it differs, or a comment. Calls come from the whole dose curve; as a rule, active = well fitted curve in the direction sought with a large enough effect; inconclusive = small, poorly fitted or top-dose-only effect, or another doubt; inactive = no such curve, though single readings can be large; an effect the other way counts as inactive or inconclusive. Potency is the fitted concentration of half-maximal effect.
SMILES,ATXN2 expr inh,HepG2 viability,ALOX12 inh,ATXN viability,TGFb SMAD3 inh
COc1ccc(NC(=S)Nc2ccc(OCc3ccccc3)cc2)c(OC)c1,-8.3%,-26.2%,35.5µM*,i,?
COc1cc(CN2CCNC(=O)C2CC(=O)NCCC2=CCCCC2)cc(OC)c1 (configuration not stated),3.8%,-12.8%,-16.9%,i,-1.1%
COc1ccc(C2CC(=O)N3CN(c4ccc(C)c(Cl)c4)CSC3=C2C#N)cc1OC (configuration not stated),30.6%,-27.3%,35.5µM*,i,-17.4%
Cc1ccc(NC(=O)CCC(=O)NNC(=S)Nc2ccccc2)c(C)c1,·,2.1%,-5.9%,i,-4.1%
CC1(C(=O)Nc2ccc3c(c2)OCO3)CCN1C(=O)Cc1cc(F)ccc1F (configuration not stated),-3.2%,-9.5%,0.4%,i,1.1%
CS/C(N)=N/N=C/c1cc(Br)cc(Br)c1O,·,-64.7%,7.5%,i,6.31µM*
CC(=O)c1ccc(NC(=O)[C@@]2(CC(=O)O)CC(c3ccc(C)cc3)=NO2)cc1,·,·,-23.3%,·,·
COc1ccc(Cn2c(SCc3cc(C)ccc3C)nc3cc(OC)c(OC)cc3c2=N)cc1,·,10µM*,?,·,-4.0%
c1ccc(-c2nnn(Cc3ncc(-c4ccccc4)o3)n2)cc1,·,·,21.4%,·,·
COc1cc(/C=C(\C#N)C(=O)NC2CCCCC2C)ccc1OS(=O)(=O)c1ccc(C)cc1 (configuration not stated),-11.7%,-82.5%,-0.6%,i,20µM*
Cc1c(Cl)cccc1NC(=S)NCCc1ccc(F)cc1,-10.0%,-18.0%,?,i,?
COc1ccc(-c2nn(-c3ccccc3)cc2C(=O)N(C)CC(=O)Nc2cccc(F)c2)cc1,·,-38.5%,-9.4%,?,?
CCCCn1c(-c2sccc2C)n[nH]c1=S,0.3%,-4.9%,39.8µM*,i,-0.6%
C#CCOCCOCCOCCNc1nc(N2CCN(C(=O)CCCCCCCCCCNC(=O)[C@H](CO)n3cc(CCCSC)nn3)CC2)nc(N2CCN(C(=O)CCCCCCCCCCNC(=O)[C@H](CCCN=C(N)N)n3cc(C[C@@H](C)CC)nn3)CC2)n1,11.2µM*,10µM*,·,11.2µM*,?
CN(C)CCNC(=O)c1sc2nc(-c3ccccc3)cc(C(F)(F)F)c2c1N,?,11.2µM*,-28.4%,i,?
N#Cc1cc(N2CCCCC2)c([N+](=O)[O-])cc1C#N,-12.9%,-9.2%,2.1%,i,-4.8%
CC(C)(O)CCC(O)[C@](C)(O)C1CC[C@@]2(O)C3=C/C(=N\O)[C@@H]4C[C@@H](O)[C@@H](O)C[C@]4(C)C3CC[C@]12C (some centres not stated),·,·,21.6%,·,·
c1ccc(CNc2nc3ccccc3[nH]2)cc1,-33.6%,-11.2%,11.2%,i,0.4%
Cc1ccc(S[C@@H](CCN2CC[C@H](C)CCC2=O)c2ccccc2)cc1,-17.0%,-16.5%,?,?,?
Cc1cc(C)n(CCNC(=O)[C@H]2O[C@@H](n3ccc(N)nc3=O)[C@H](O)[C@@H]2O)n1,-3.7%,-17.3%,50.1µM*,i,-6.1%
COc1ccc(-c2nc(CN3CCN(C(=O)NCCc4ccccc4)CC3)c(C)o2)cc1,·,·,2.5%,·,·
CNC(=S)N/N=C/c1c(C)cccc1Cl,-30.9%,16.8%,?,i,-16.9%
CCCc1nc(SCC(=O)c2ccc(F)cc2)c2ccccc2n1,-10.2%,-46.0%,35.5µM*,i,?
CCc1nc2c(OCc3ccc(Cl)cc3Cl)cccn2c1N(C)C(C)=O,17.8µM*,-45.7%,?,·,?
CC(C)Cn1c(-c2ccccc2F)n[nH]c1=S,1.7%,-0.4%,25.1µM*,i,-7.8%
SMILES,ATXN2 expr inh,HepG2 viability,ALOX12 inh,ATXN viability,TGFb SMAD3 inh
Cc1ccc(NC(=O)COC(=O)CCSc2ccc(F)cc2)c(Br)c1,·,·,2.3%,·,·
Cc1ccc(CNC(=S)Nc2ccc3c(c2)c(=O)n(C)n3Cc2cccc(C(F)(F)F)c2)cc1,0.0%,-25.0%,17.8µM*,?,-19.5%
COc1cccc(/C=N/NC(=O)c2cc3c(OC)ccc(OC)c3[nH]2)c1O,·,0.3%,9.2%,i,?
Cc1ccc(S(=O)(=O)n2c(N)nc3ccccc32)cc1,1.4%,-18.9%,13.6%,i,?
COc1ccc(Cl)cc1NC(=O)CCC1CCCN(C(=O)c2ccoc2C)C1 (configuration not stated),·,·,19.2%,·,·
CN1CCN(c2ccc(S(=O)(=O)N3CCOCC3)cc2NC(=O)C2CCCCC2)CC1,9.2%,0.3%,24.3%,i,-1.7%
COc1ccccc1C(=O)Nc1ccnn1C1CCN(C/C=C/c2ccccc2)CC1,-18.1%,2.9%,-2.7%,i,-3.9%
NC(=S)Nc1ncc(C(F)(F)F)cc1Cl,2.9%,-28.9%,39.8µM*,i,-9.9%
CCNc1ccc(S(=O)(=O)N2CCOCC2)cc1NC(=O)Cc1c[nH]c2ccccc12,·,·,-21.0%,·,·
Cc1ccc(-n2cc(CNCCc3cscn3)c(-c3ccc(F)cc3)n2)cc1,?,-63.2%,?,?,?
C#CCOCCOCCOCCNc1nc(N2CCN(C(=O)CCCCCCCCCCNC(=O)[C@@H](CCC(=O)O)n3cc(CCCCCN)nn3)CC2)nc(N2CCN(C(=O)CCCCCCCCCCNC(=O)[C@H]([C@@H](C)CC)n3cc(CCCCCN)nn3)CC2)n1,-25.2%,-65.5%,·,?,?
CC(C)N(CCC(=O)c1ccc2ccccc2c1)Cc1ccccc1,0.0%,-64.4%,35.5µM*!,?,11.2µM*
Oc1ccc(Nc2nc(-c3ccc(O)cc3)cs2)cc1,92.1%,-12.8%,?,i,19.6%
CC1(C)CC(=O)c2sc(NC(=O)CN3CCCCC3)nc2C1,-4.3%,14.9%,31.6µM*,i,0.7%
O=C(Cn1nnc(-c2ccc3c(c2)OCO3)n1)Nc1ccccc1C(=O)O,30.1%,-18.8%,22.4µM*,i,-0.7%
CC(C)C[C@H]1CN([C@@H](Cc2ccc(O)cc2)CN2CCC[C@@H]2CN2C(=S)NC[C@@H]2Cc2ccccc2)C(=S)N1CC1CCCCC1,0.0%,-29.7%,?,?,11.2µM*
CCCc1n[nH]c2c1/C(=N\OCC)CC(C)(C)C2,-18.7%,-25.1%,39.8µM*,i,2.2%
O=S1(=O)N[C@H](Cc2ccccc2)COc2cccc(N3CCN(Cc4ccccc4F)CC3)c21,?,·,?,17.8µM*,·
CC[N+](CC)(CC)CCCOC(=O)C1(c2ccccc2)CCCC1,·,·,20µM*,·,·
O=C1N/C(=N\N=C\c2ccco2)SC1Cc1ccccc1[N+](=O)[O-] (configuration not stated),·,-14.6%,10.2%,11.2µM*,-29.3%
CCONC(=O)COc1ccc(C#N)cc1,·,·,7.8%,·,·
CCn1nc(C)cc1C(=O)Sc1cccc(Br)c1,-1.9%,20µM*,-163.8%,i,?
Cn1c(=O)[nH]c(=O)c2c1nc(N1CCNCC1)n2CCCc1ccccc1,·,·,1.3%,·,·
Cc1cc(NC(=O)CCS(=O)(=O)c2ccc3c(c2)NC(=O)C(C)S3)ccc1Br (configuration not stated),·,-66.3%,·,i,11.2µM*
CN(CC(=O)Nc1cccc(F)c1)C(=O)c1cc(-c2ccccc2)nc2ccccc12,-12.9%,-33.2%,-29.8%,?,?
COCCn1c(C)cc(C2=NNC(=Nc3ccccc3F)SC2)c1C,?,-12.9%,?,i,0.0%
